Results from PubChem BioAssay AID720487 (Milwaukee Institute for Drug Discovery, 2013).
The other results are listed elsewhere or left out. Values without a mark were called inactive. Calls of active or inactive are those of the source.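 How the source made its calls: active means fluorescence interference ratio at or above 1.2, signal boosting, or at or below 0.8, signal quenching; inactive means ratio between 0.8 and 1.2.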

Test: signal quenchers or enhancers, Cy5-oligo/SSB – biochemical, E. coli SSB, selected ChemBridge compounds, artefact control for HCV NS3 helicase inhibitor project (AID 720487);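 further: ratio of compound well signal to mean negative control signal so 1 means no effect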
Conditions: Cy5-dT15/E. coli SSB fluorescence interference; at 100 µM; actives lie on both sides

SMILES | fluorescence interference ratio
CCOc1ccc(C=C2C(=O)NC(=O)NC2=O)cc1Cl | 0.963
Cc1ccc(C(=O)C[n+]2cc(-c3ccccc3)n3c2CCCCC3)cc1 | 1.01
CCN(CC)c1ccc(NC(=O)/C(=C\c2ccccc2)NC(C)=O)cc1 | 1.22 (active)
COc1ccc(N2C(=O)C=CC2=O)c([N+](=O)[O-])c1 | 1
O=C1NC(=O)C(=Cc2cc([N+](=O)[O-])cc(Br)c2O)C(=O)N1 | 0.896
COc1ccc(C(=O)Oc2ccc3oc(=O)cc(C)c3c2)cc1OC | 0.977
O=C(NC(=S)Nc1ccc(-c2nc3cc(Cl)ccc3o2)cc1)c1ccco1 | 0.991
C=CCN1C(=O)/C(=C\c2cc(OC)c(O)c([N+](=O)[O-])c2)C(=O)NC1=S | 0.902
CCN(CC)c1ccc(C=C2C(=O)N(C)C(=O)N(C)C2=O)c(O)c1 | 1.15
COc1cc(C=C2C(=O)NC(=O)NC2=O)ccc1OCCOc1ccc([N+](=O)[O-])cc1 | 0.897
O=c1c2c(nc3cc(-c4cccc(F)c4)[nH]n13)CCS2 | 0.862
COc1cc(/C(O)=C(\C#N)c2nc3ccccc3n2C)cc(OC)c1OC | 0.913
Cc1ccc(C(=O)NCCNc2ccc([N+](=O)[O-])cc2)cc1 | 0.915
N#Cc1c(N)nc2sc(C(=O)Nc3ccccc3)c(N)c2c1-c1ccco1 | 1.02
CC(C)(C)N1C(=O)NC(=O)C(=Cc2cccs2)C1=O | 0.954
